Measurements: PubChem BioAssay (EPA / NIEHS)
Active and inactive are the calls of the source. Rule for the calls: active = hit-call score of the fitted dose curve at least 0.9, where 1 is the maximum; inactive = score below 0.9.

These molecules were tested on E-selectin (Homo sapiens) (UniProt P16581) (assay: BSK_3C_Eselectin: BioMAP Diversity Plus: 3C Assay for Eselectin Biomarker Activity (AID 2283015;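 for outcome: cell surface E-selectin protein quantified by ELISA 24 h after dosing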)). Conditions: primary human endothelial cells (HUVEC); actives raise or lower the signal.
How it was run: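 Human vascular endothelium from umbilical vein is exposed to test chemicals for 24 h. E-selectin levels are read by ELISA and compared with DMSO controls.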

Sequence of E-selectin (Homo sapiens) (P16581 whole entry, looked up): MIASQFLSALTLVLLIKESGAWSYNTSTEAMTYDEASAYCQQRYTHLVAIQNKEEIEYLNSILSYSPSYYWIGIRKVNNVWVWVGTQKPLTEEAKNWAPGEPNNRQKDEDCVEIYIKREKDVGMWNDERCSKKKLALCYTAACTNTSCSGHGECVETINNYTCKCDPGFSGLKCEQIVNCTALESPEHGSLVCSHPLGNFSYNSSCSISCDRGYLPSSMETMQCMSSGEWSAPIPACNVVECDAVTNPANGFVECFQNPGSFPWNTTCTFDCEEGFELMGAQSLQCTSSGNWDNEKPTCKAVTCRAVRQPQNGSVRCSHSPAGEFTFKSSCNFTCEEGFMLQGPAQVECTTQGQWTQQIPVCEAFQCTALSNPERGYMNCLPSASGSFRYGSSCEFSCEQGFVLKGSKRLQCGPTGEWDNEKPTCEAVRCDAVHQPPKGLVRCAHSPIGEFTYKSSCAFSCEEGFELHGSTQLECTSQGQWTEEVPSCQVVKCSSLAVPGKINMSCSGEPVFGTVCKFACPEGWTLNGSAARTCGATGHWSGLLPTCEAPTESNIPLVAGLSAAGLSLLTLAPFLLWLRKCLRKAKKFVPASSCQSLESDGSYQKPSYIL

| SMILES | outcome | AC50 |
| --- | --- | --- |
| C[C@]12CC[C@@H](O)C[C@@H]1CC[C@@H]1[C@@H]2CC[C@]2(C)C(=O)CC[C@@H]12 | inactive |  |
| CC(C=O)Cc1ccc2c(c1)OCO2 (stereo unspecified) | inactive |  |
| C#CCOC(=O)/C=C(C)/C=C/CC(C)CCCC(C)C (stereo unspecified) |  | 6.38 µM (active) |
| Nc1ccc(N)cc1 | inactive |  |
| COCC(=O)N(c1c(C)cccc1C)[C@H](C)C(=O)OC | inactive |  |
| O=C(O)C1(c2ccc3c(c2)OC[C@H](Cc2ccc(-c4ccccc4)cc2)[C@H]3O)CCCC1 |  | 24.9 µM (active) |
| CCOP(=O)(OCC)SCCSCC | inactive |  |
| NC(=O)CCl | inactive |  |
| Oc1c(Br)cc(Br)cc1Br |  | 27.2 µM (active) |
| CC(C)(C)c1cc([N+](=O)[O-])cc(C(C)(C)C)c1O |  | 0.549 µM (active) |
| OC(Cc1ccccc1Cl)(Cn1cncn1)C1(Cl)CC1 (stereo unspecified) | inactive |  |
| Cc1c([N+](=O)[O-])c(C)c([N+](=O)[O-])c(C(C)(C)C)c1[N+](=O)[O-] |  | 20 µM (active) |
| C=CC(Cl)CCl (stereo unspecified) | inactive |  |
| CCCCN(CCCC)C(=S)[S-].CCCCN(CCCC)C(=S)[S-].[Ni+2] | inactive |  |
| COc1ccccc1N | inactive |  |
| CC(C)=CC1C(C(=O)OCc2cccc(Oc3ccccc3)c2)C1(C)C (stereo unspecified) |  | 2.62 µM (active) |
| Nc1c(Oc2ccccc2)cc(O)c2c1C(=O)c1ccccc1C2=O | inactive |  |
| Cc1ccc2nc3sc(=O)sc3nc2c1 |  | 8.99 µM (active) |

What follows are molecules tested on Interleukin-1 alpha (IL1a), IL1A (gene 3552) (assay: BSK_BE3C_IL1a: BioMAP Diversity Plus: BE3C Assay for Interleukin-1 alpha (IL1a) Biomarker Activity (AID 2283016)). Conditions: primary human bronchial epithelial cells; actives raise or lower the signal.
How it was run: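 Human primary bronchial epithelial cells (BE3C system) were dosed with compound and IL-1a measured by ELISA 24 h later. Activity was fitted bidirectionally against DMSO baseline; cytotoxicity was tracked in parallel cultures by SRB total-protein staining.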

| SMILES | outcome | AC50 |
| --- | --- | --- |
| C[C@]12CC[C@@H](O)C[C@@H]1CC[C@@H]1[C@@H]2CC[C@]2(C)C(=O)CC[C@@H]12 | inactive |  |
| CC(C=O)Cc1ccc2c(c1)OCO2 (stereo unspecified) | inactive |  |
| C#CCOC(=O)/C=C(C)/C=C/CC(C)CCCC(C)C (stereo unspecified) | inactive |  |
| Nc1ccc(N)cc1 | inactive |  |
| COCC(=O)N(c1c(C)cccc1C)[C@H](C)C(=O)OC | inactive |  |
| O=C(O)C1(c2ccc3c(c2)OC[C@H](Cc2ccc(-c4ccccc4)cc2)[C@H]3O)CCCC1 |  | 15.3 µM (active) |
| CCOP(=O)(OCC)SCCSCC | inactive |  |
| NC(=O)CCl | inactive |  |
| Oc1c(Br)cc(Br)cc1Br | inactive |  |
| CC(C)(C)c1cc([N+](=O)[O-])cc(C(C)(C)C)c1O | inactive |  |
| OC(Cc1ccccc1Cl)(Cn1cncn1)C1(Cl)CC1 (stereo unspecified) | inactive |  |
| Cc1c([N+](=O)[O-])c(C)c([N+](=O)[O-])c(C(C)(C)C)c1[N+](=O)[O-] | inactive |  |
| C=CC(Cl)CCl (stereo unspecified) |  | 0.14 µM (active) |
| CCCCN(CCCC)C(=S)[S-].CCCCN(CCCC)C(=S)[S-].[Ni+2] | inactive |  |
| COc1ccccc1N | inactive |  |
| CC(C)=CC1C(C(=O)OCc2cccc(Oc3ccccc3)c2)C1(C)C (stereo unspecified) | inactive |  |
| Nc1c(Oc2ccccc2)cc(O)c2c1C(=O)c1ccccc1C2=O | inactive |  |
| Cc1ccc2nc3sc(=O)sc3nc2c1 | inactive |  |

The molecules below were run on Monocyte Chemoattractant Protein-1 (MCP1), CCL2 (gene 6347) (assay: BSK_3C_MCP1: BioMAP Diversity Plus: 3C Assay for Monocyte Chemoattractant Protein-1 (MCP1) Biomarker Activity (AID 2283017)). Conditions: primary human endothelial cells (HUVEC); actives raise or lower the signal.
How it was run: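 Endothelial cells from human umbilical vein are dosed with chemical, cultured 24 h, then assayed for MCP-1 by ELISA; both increases and decreases are modelled against DMSO controls.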

| SMILES | outcome | AC50 |
| --- | --- | --- |
| CC(C=O)Cc1ccc2c(c1)OCO2 (stereo unspecified) | inactive |  |
| O=C(O)C1(c2ccc3c(c2)OC[C@H](Cc2ccc(-c4ccccc4)cc2)[C@H]3O)CCCC1 |  | 23.6 µM (active) |
| OC(Cc1ccccc1Cl)(Cn1cncn1)C1(Cl)CC1 (stereo unspecified) | inactive |  |
| CCCCN(CCCC)C(=S)[S-].CCCCN(CCCC)C(=S)[S-].[Ni+2] | inactive |  |

What follows are molecules tested on Monocyte Chemoattractant Protein-1 (MCP1), CCL2 (gene 6347) (assay: BSK_4H_MCP1: BioMAP Diversity Plus: 4H Assay for Monocyte Chemoattractant Protein-1 (MCP1) Biomarker Activity (AID 2283018)). Conditions: primary human endothelial cells (HUVEC); actives raise or lower the signal.
How it was run: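 Human umbilical vein endothelial cells (4H system) dosed with chemical; MCP-1 measured by ELISA 24 h after dosing. Bidirectional curve fitting against DMSO negative control as baseline; parallel SRB total-protein staining tracks overt cytotoxicity.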

| SMILES | outcome | AC50 |
| --- | --- | --- |
| C[C@]12CC[C@@H](O)C[C@@H]1CC[C@@H]1[C@@H]2CC[C@]2(C)C(=O)CC[C@@H]12 | inactive |  |
| CC(C=O)Cc1ccc2c(c1)OCO2 (stereo unspecified) | inactive |  |
| C#CCOC(=O)/C=C(C)/C=C/CC(C)CCCC(C)C (stereo unspecified) |  | 13.4 µM (active) |
| Nc1ccc(N)cc1 | inactive |  |
| COCC(=O)N(c1c(C)cccc1C)[C@H](C)C(=O)OC | inactive |  |
| O=C(O)C1(c2ccc3c(c2)OC[C@H](Cc2ccc(-c4ccccc4)cc2)[C@H]3O)CCCC1 |  | 20 µM (active) |
| CCOP(=O)(OCC)SCCSCC | inactive |  |
| NC(=O)CCl | inactive |  |
| Oc1c(Br)cc(Br)cc1Br | inactive |  |
| CC(C)(C)c1cc([N+](=O)[O-])cc(C(C)(C)C)c1O | inactive |  |
| OC(Cc1ccccc1Cl)(Cn1cncn1)C1(Cl)CC1 (stereo unspecified) | inactive |  |
| Cc1c([N+](=O)[O-])c(C)c([N+](=O)[O-])c(C(C)(C)C)c1[N+](=O)[O-] |  | 20 µM (active) |
| C=CC(Cl)CCl (stereo unspecified) | inactive |  |
| CCCCN(CCCC)C(=S)[S-].CCCCN(CCCC)C(=S)[S-].[Ni+2] | inactive |  |
| COc1ccccc1N | inactive |  |
| CC(C)=CC1C(C(=O)OCc2cccc(Oc3ccccc3)c2)C1(C)C (stereo unspecified) |  | 20 µM (active) |
| Nc1c(Oc2ccccc2)cc(O)c2c1C(=O)c1ccccc1C2=O | inactive |  |
| Cc1ccc2nc3sc(=O)sc3nc2c1 |  | 5 µM (active) |

Each molecule was assayed on Human Leukocyte Antigen - DR isotype (HLADR), HLA-DRA (gene 3122) (assay: BSK_3C_HLADR: BioMAP Diversity Plus: 3C Assay for Human Leukocyte Antigen - DR isotype (HLADR) Biomarker Activity (AID 2283019;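 for outcome: ELISA of cell-surface HLA-DR on HUVEC 24 h after dosing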)). Conditions: primary human endothelial cells (HUVEC); actives raise or lower the signal.
How it was run: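 Endothelial cells from human umbilical vein are treated with test chemical; after 24 h, HLA-DR levels are measured by ELISA. Data are fitted in both directions using DMSO as the baseline.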

| SMILES | outcome | AC50 |
| --- | --- | --- |
| C[C@]12CC[C@@H](O)C[C@@H]1CC[C@@H]1[C@@H]2CC[C@]2(C)C(=O)CC[C@@H]12 | inactive |  |
| CC(C=O)Cc1ccc2c(c1)OCO2 (stereo unspecified) | inactive |  |
| C#CCOC(=O)/C=C(C)/C=C/CC(C)CCCC(C)C (stereo unspecified) |  | 28.1 µM (active) |
| Nc1ccc(N)cc1 | inactive |  |
| COCC(=O)N(c1c(C)cccc1C)[C@H](C)C(=O)OC | inactive |  |
| O=C(O)C1(c2ccc3c(c2)OC[C@H](Cc2ccc(-c4ccccc4)cc2)[C@H]3O)CCCC1 |  | 20 µM (active) |
| CCOP(=O)(OCC)SCCSCC | inactive |  |
| NC(=O)CCl | inactive |  |
| Oc1c(Br)cc(Br)cc1Br |  | 34.3 µM (active) |
| CC(C)(C)c1cc([N+](=O)[O-])cc(C(C)(C)C)c1O |  | 0.016 µM (active) |
| OC(Cc1ccccc1Cl)(Cn1cncn1)C1(Cl)CC1 (stereo unspecified) | inactive |  |
| Cc1c([N+](=O)[O-])c(C)c([N+](=O)[O-])c(C(C)(C)C)c1[N+](=O)[O-] |  | 26.9 µM (active) |
| C=CC(Cl)CCl (stereo unspecified) | inactive |  |
| CCCCN(CCCC)C(=S)[S-].CCCCN(CCCC)C(=S)[S-].[Ni+2] | inactive |  |
| COc1ccccc1N | inactive |  |
| CC(C)=CC1C(C(=O)OCc2cccc(Oc3ccccc3)c2)C1(C)C (stereo unspecified) |  | 20 µM (active) |
| Nc1c(Oc2ccccc2)cc(O)c2c1C(=O)c1ccccc1C2=O | inactive |  |
| Cc1ccc2nc3sc(=O)sc3nc2c1 |  | 5.97 µM (active) |
